# HT1080NT lethal: qHTS for induction of synthetic lethality in tumor cells producing 2HG: qHTS for the HT-1080-NT fibrosarcoma cell line; HT-1080-NT fibrosarcoma viability, CellTiter-Glo ATP luminescence, 48 h; Potency, µM (highest dose often 46.1 µM), for the others: at the highest dose activity, negative = less viability, most hits filed as cytotoxic; hit rate 1.6% among 360,000; AID 686970, 2013;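 note: NT is the 2HG producing partner of a matched IDH1 knockdown line; 0% = DMSO-treated cells and -100% = media-only wells without cells; nearly all actives have a fitted effect of over 55% in size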
#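 Fibrosarcoma NT cells, 750 per well in 5% FBS RPMI, were exposed to compound for 48 hours. Viability: CellTiter-Glo luminescence.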
# KB-V1 cytotox: qHTS assay for MDR1-selective chemotherapeutics: Primary screen using the drug-selected MDR subline cells KB-V1; KB-V1 MDR cells viability, CellTiter-Glo, 72 h; Potency, µM (highest dose often 46.1 µM), actives largely listed as cytotoxic; hit rate 3.4% among 400,000; note: nearly all actives have a fitted effect of over 60% in size
#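 Compound-treated KB-V1 multidrug-resistant cells, 72 h, 37 degrees C; viability by CellTiter-Glo. Fitted qHTS curves give the values.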
# DT40 TDP1 no CPT: qHTS for Inhibitors of human tyrosyl-DNA phosphodiesterase 1 (TDP1): qHTS in cells in absence of CPT | DT40 Tdp1-/- hTDP1 cells, no CPT, ATP luminescence, 48 h | Potency, µM (series often up to 46.2 µM), inactives show at the top dose activity change, negative = growth inhibition, actives largely listed as inhibitors | hit rate 15% among 420,000 | AID 686978, 2013; note: nearly all actives have a fitted effect of over 55% in size
#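 A cellular qHTS used chicken DT40 cells lacking endogenous Tdp1 but carrying stably transfected human TDP1. Compounds were applied without camptothecin, and cell growth kinetics were judged by ATP-dependent luminescence after ≥48 hr.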
# HT1080 IDH1KD tx: qHTS for induction of synthetic lethality in tumor cells producing 2HG: qHTS for the HT-1080-IDH1KD cell line; AID 686971, 2013; hit rate 2% among 360,000; Potency, µM (titrated, usually from 46.1 µM), without a hit: top-dose activity, negative = toxicity, most hits filed as cytotoxic; HT-1080 IDH1 knockdown viability, ATP luminescence, 48 h;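 note: 0% = DMSO wells and -100% = cell-free medium wells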
#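 In this qHTS, HT-1080 cells depleted of IDH1 are exposed for 48 h at 37 °C to compound titrations. Toxicity is scored from CellTiter-Glo luminescence, with DMSO as full viability and medium alone as none.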
# TDP1 cell CPT: qHTS for Inhibitors of human tyrosyl-DNA phosphodiesterase 1 (TDP1): qHTS in cells in presence of CPT | chicken DT40 Tdp1-/-;hTDP1 cells + 20 nM CPT, ATP luminescence, 48 h | Potency, µM (highest dose often 46.2 µM), for inactives: top-dose activity change, negative = growth inhibition, usual class: inhibitors | hit rate 12% among 420,000 | AID 686979, 2013; note: nearly all actives have a fitted effect of over 55% in size
#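 Chicken DT40 Tdp1-/- cells complemented with human TDP1, 400 cells/well, exposed to compounds plus 20 nM camptothecin for at least 48 h at 37 C; viability read as ATP content by CellTiter-Glo luminescence.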
# KB-3-1 cytotox: qHTS assay for MDR1-selective chemotherapeutics: Primary screen using the parental adenocarcinoma cell KB-3-1 | hit rate 1.4% among 400,000 | KB-3-1 viability, CellTiter-Glo ATP luminescence, 72 h | Potency, µM (top dose mostly 46.1 µM), most hits filed as cytotoxic; note: nearly all actives have a fitted effect of over 60% in size
#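 Multi-concentration cytotoxicity screen in KB-3-1 cells grown in DMEM lacking phenol red with 10% FBS. After 72 h at 37 °C with compound, ATP-dependent luminescence was recorded.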
# Active calls of the source: *; i = inactive; ? = inconclusive; · = not tested or not shown. The list is not random: actives were taken first. Their share in the collection is about 19%. Calls come from the whole dose curve; as a rule, active = well fitted curve in the direction sought with a large enough effect; inconclusive = small, poorly fitted or top-dose-only effect, or another doubt; inactive = no such curve, though single readings can be large; an effect the other way counts as inactive or inconclusive. Unless noted, % is set by controls: 0 for no effect and ±100 for the full control effect; potency is the fitted concentration of half-maximal effect.
SMILES,HT1080NT lethal,KB-V1 cytotox,DT40 TDP1 no CPT,HT1080 IDH1KD tx,TDP1 cell CPT,KB-3-1 cytotox
Cc1nn(CCC(=O)Nc2cccc(C#N)c2)c(C)c1S(=O)(=O)N1CCCCC1,-3%,i,?,4%,?,i
Cc1c(C(=O)NCCCN2CCOCC2)sc2ncnc(N3CCN(c4ccccc4)CC3)c12,?,i,21µM*,-27%,16µM*,i
Cc1cc(C(=O)COc2ccc(C#N)cc2)c(C)n1CC1CCCO1 (configuration not stated),-12%,i,13µM*,-2%,29µM*,i
Cc1ccc(NC(=O)/C(C#N)=C(\N)C(Cl)(Cl)Cl)nc1,?,?,2.1µM*,?,0.58µM*,18µM*
COc1ccc(NC(=O)Nc2ccc3c(c2)C(=O)N([C@H](C)CO)C[C@@H](C)[C@@H](CN(C)C(=O)C2CCCCC2)OCCCC[C@H](C)O3)cc1,-15%,i,23µM*,-11%,?,i
CC(C)=CCn1c2ccc(NC(=O)NCc3ccc(F)cc3)cc2c(=O)n1C,?,i,1.6µM*,2.3µM*,2.1µM*,4.6µM*
CC(C)(Oc1ccc(Cl)cc1)C(=O)Nc1nnc2n1CCS2,·,i,18µM*,·,?,i
S=C(N/N=C/c1ccc2ncccc2c1)Nc1ccccc1,16%,i,21µM*,11%,23µM*,i
COc1ccc(C(=O)Nc2cc(C)on2)cc1[N+](=O)[O-],-3%,i,-4%,-18%,11%,i
Nc1nc(Cl)cc(N2CCC(c3cc(-c4ccc(Cl)cc4)n[nH]3)CC2)n1,22µM*,15µM*,2.8µM*,11µM*,3.5µM*,?
CN(C)/N=C/c1ccc(Sc2ccc([N+](=O)[O-])cc2[N+](=O)[O-])o1,8%,i,23µM*,?,?,i
COCCN(CC(=O)Nc1cccc(C)c1C)C(=O)C1CCN(S(=O)(=O)c2ccccc2)CC1,-6%,9.2µM*,-6%,-12%,?,i
O=S1(=O)CC(N2CC=CC2)CN1Cc1ccccc1 (configuration not stated),19%,i,?,11%,?,i
CCOc1ccc(NC(=O)CC2C(=O)N(c3ccccc3)C(=O)N2C2CCCC2)cc1 (configuration not stated),·,i,-11%,·,?,i
CC(C)Nc1nnc(SCC(=O)Nc2ccc3c(c2)C(=O)c2ccccc2C3=O)s1,-11%,10µM*,18µM*,?,?,?
CN(C)C(=O)/C(=C\c1cccc(Oc2ccccc2)c1)NC(=O)c1ccccc1,-14%,?,?,-21%,16µM*,i
COc1ccc(N2CCN(CC(O)COc3ccc4c(c3)CCC4)CC2)cc1 (configuration not stated),-14%,i,23µM*,-13%,18µM*,i

# Bioassay records as filed in PubChem BioAssay.
